Experimental data reported in PubChem BioAssay (NCI).
The panel holds about 83,000 compounds, 20% with a hit somewhere; the sample as a whole holds those more often.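 Negative percent growth values reflect cell death: -40 means 40% of the cells present at the start died, and -100 means all died.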 Active and inactive are the calls of the source. The calls were made as follows: active = growth percent below 10; inactive = the rest.

Each compound was assayed on UACC-257 melanoma (assay: NCI-60 one-dose screen, 48 h (100 = growth as untreated, 0 = no growth, -100 = all killed)). Conditions: 10 µM.
In the case of `O=C(c1ccc([N+](=O)[O-])c([N+](=O)[O-])c1O)n1[nH]c(=O)c2ccccc2c1=O`, the growth is reported as 79.9% (inactive).
With `Cc1ccc(-c2cc(-c3cc4ccccc4nc3Cl)[nH]c(=S)n2)cc1` the growth was 66.5% (inactive).
With `COc1ccc2nc(Cl)c(-c3cc(-c4ccccc4)nc(=O)[nH]3)cc2c1` the growth was 105% (inactive).
In the case of `O=C(NO)c1ccc(CNc2nc(-c3ccccc3)c3ccccc3n2)cc1`, the growth is reported as 1.34% (active).
With `Cc1ccc(NC(=O)c2ccc(-n3c(=O)[nH]c4ccccc4c3=O)cc2)cc1` the growth was 122% (inactive).
For `Nc1nc(-c2ccccc2)cc(-c2cc3ccccc3nc2Cl)n1`, the growth was 97.8% (inactive).
With `C=C1CC[C@H](C(=C)C)[C@H]2C=C(C)C(=O)C3=C(C(=O)[C@@](C)(O)C3)[C@H]12` the growth was -97.3% (active).
`Cc1cccc2cc(-c3cc(-c4ccccc4)nc(=O)[nH]3)c(Cl)nc12` was tested, and the growth was 99.7% (inactive).
With `Cc1ccc(C(C)C)cc1NC(=O)c1ccccc1O` the growth was 29% (inactive).
In the case of `O=C(Nc1ccccc1)Nc1nc2ccccc2s1`, the growth is reported as 20.8% (inactive).
With `NC1=NC(c2ccccc2Cl)N=C(Nc2nn[nH]n2)N1` (stereo not given) the growth was 106% (inactive).
For `C=C(C)[C@@H]1CC[C@]2(C)[C@H](CC=C3[C@@H]4CC(C)(C)CC[C@]4(C(=O)N4CCOCC4)CC[C@]32C)[C@@]1(C)CCCN`, the growth was -92.4% (active).
`Cc1ccc(-c2cc(-c3cc4ccccc4nc3Cl)[nH]c(=O)n2)cc1` was tested, and the growth was 47% (inactive).
For `O=C1Nc2cc(Cl)ccc2/C1=C/c1cccc(OCc2ccccc2)c1`, the growth was 1.39% (active).
`O=C1Nc2ccc(Cl)cc2/C1=C/c1cccc(OCc2ccccc2)c1` was tested, and the growth was 45.8% (inactive).
